In PubChem BioAssay AID1159580 (chemical genetic matrix, 2015):
In all, about 5,500 compounds went through this assay and about 2,000 (36%) were called active. Not shown: some 18% with an inconclusive outcome. No stated cut-off is given here; in the data, active means normalized growth mostly below about 0.91 (no sharp cut-off); inconclusive means no clear call, values can overlap the other calls; inactive means mostly above about 0.92. The list shows a part of the results.

Assay: chemical genetic growth profiling, strain panel (AID 1159580);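 further: tested at 20 µM; growth read once vehicle control cultures reached saturation at 30 °C; 1 = growth at the plate median or of vehicle wells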
Conditions: growth OD

Measured: normalized growth

CC(=O)CCCCn1c(=O)c2c(ncn2C)n(C)c1=O
inactive: S. cerevisiae deletion strains, locus YJR066W, strain TOR1, stronger effect = lower value 0.958 | S. cerevisiae deletion strains, locus YJR075W, strain HOC1, stronger effect = lower value 1.01 | S. cerevisiae deletion strains, locus YKL009W, strain mrt4, stronger effect = lower value 0.994 | S. cerevisiae deletion strains, locus YKL068W, stronger effect = lower value 0.997 | S. cerevisiae deletion strains, locus YKL085W, strain MDH1 (second series), stronger effect = lower value 1 | S. cerevisiae deletion strains, locus YKL085W, strain MDH1, stronger effect = lower value 1 | S. cerevisiae deletion strains, locus YKL160W, strain elf1, stronger effect = lower value 1.02 | S. cerevisiae deletion strains, locus YKL190W, strain CNB1, stronger effect = lower value 1.02 | S. cerevisiae deletion strains, locus YKR001C, strain vps1, stronger effect = lower value 1.02 | S. cerevisiae deletion strains, locus YKR026C, strain gcn3, stronger effect = lower value 1.01 | S. cerevisiae deletion strains, locus YKR091W, strain srl3, stronger effect = lower value 1.01 | S. cerevisiae deletion strains, locus YLL001W, strain dnm1, stronger effect = lower value 1.01 | S. cerevisiae deletion strains, locus YLL026W, stronger effect = lower value 1.01 | S. cerevisiae deletion strains, locus YLL041C, strain sdh2, stronger effect = lower value 1.01 | S. cerevisiae deletion strains, locus YLR027C, strain aat2, stronger effect = lower value 1 | S. cerevisiae deletion strains, locus YLR039C, strain RIC1, stronger effect = lower value 1.03 | S. cerevisiae deletion strains, locus YLR058C, strain SHM2, stronger effect = lower value 1.02 | S. cerevisiae deletion strains, locus YLR102C, strain apc9, stronger effect = lower value 0.997 | S. cerevisiae deletion strains, locus YLR113W, strain HOG1, stronger effect = lower value 1 | S. cerevisiae deletion strains, locus YLR221C, strain rsa3, stronger effect = lower value 1.02 | S. cerevisiae deletion strains, locus YLR258W, strain gsy2, stronger effect = lower value 1.01 | S. cerevisiae deletion strains, locus YLR262C, strain YPT6 (second series), stronger effect = lower value 1.01 | S. cerevisiae deletion strains, locus YLR262C, strain YPT6, stronger effect = lower value 1.09 | S. cerevisiae deletion strains, locus YLR268W, strain sec22, stronger effect = lower value 1.01 | S. cerevisiae deletion strains, locus YLR320W, strain mms22, stronger effect = lower value 1.03 | S. cerevisiae deletion strains, locus YLR330W, strain CHS5, stronger effect = lower value 1.01 | S. cerevisiae deletion strains, locus YLR342W, strain FKS1 (second series), stronger effect = lower value 0.979 | S. cerevisiae deletion strains, locus YLR342W, strain FKS1, stronger effect = lower value 1.01 | S. cerevisiae deletion strains, locus YLR357W, strain rsc2, stronger effect = lower value 1.07 | S. cerevisiae deletion strains, locus YLR370C, strain arc18, stronger effect = lower value 1.02 | S. cerevisiae deletion strains, locus YLR371W, strain rom2, stronger effect = lower value 0.993 | S. cerevisiae deletion strains, locus YLR384C, strain iki3, stronger effect = lower value 1.02 | S. cerevisiae deletion strains, locus YLR418C, strain cdc73, stronger effect = lower value 0.982 | S. cerevisiae deletion strains, locus YML016C, strain PPZ1, stronger effect = lower value 1.02 | S. cerevisiae deletion strains, locus YML032C, strain rad52, stronger effect = lower value 0.997 | S. cerevisiae deletion strains, locus YML120C, strain ndi1, stronger effect = lower value 1.02 | S. cerevisiae deletion strains, locus YML124C, strain tub3, stronger effect = lower value 0.996 | S. cerevisiae deletion strains, locus YMR058W, strain fet3, stronger effect = lower value 1.02 | S. cerevisiae deletion strains, locus YMR078C, strain ctf18, stronger effect = lower value 0.996 | S. cerevisiae deletion strains, locus YMR125W, strain sto1, stronger effect = lower value 1.02 | S. cerevisiae deletion strains, locus YMR129W, stronger effect = lower value 1.01 | S. cerevisiae deletion strains, locus YMR205C, strain PFK2, stronger effect = lower value 1.04 | S. cerevisiae deletion strains, locus YMR223W, strain ubp8, stronger effect = lower value 0.975 | S. cerevisiae deletion strains, locus YMR231W, strain pep5, stronger effect = lower value 1.02 | S. cerevisiae deletion strains, locus YMR307W, strain GAS1, stronger effect = lower value 0.995 | S. cerevisiae deletion strains, locus YNL067W, strain RPL9B, stronger effect = lower value 1.04 | S. cerevisiae deletion strains, locus YNL071W, strain lat1, stronger effect = lower value 1.01 | S. cerevisiae deletion strains, locus YNL128W, strain TEP1, stronger effect = lower value 0.998 | S. cerevisiae deletion strains, locus YNL175C, strain NOP13, stronger effect = lower value 1.02 | S. cerevisiae deletion strains, locus YNL183C, strain NPR1, stronger effect = lower value 0.924 | S. cerevisiae deletion strains, locus YNL197C, strain WHI3, stronger effect = lower value 1.01 | S. cerevisiae deletion strains, locus YNL209W, strain ssb2, stronger effect = lower value 1.01 | S. cerevisiae deletion strains, locus YNL224C, strain SQS1, stronger effect = lower value 1 | S. cerevisiae deletion strains, locus YNL233W, strain BNI4, stronger effect = lower value 1.02 | S. cerevisiae deletion strains, locus YNL248C, strain rpa49, stronger effect = lower value 1.01 | S. cerevisiae deletion strains, locus YNL250W, strain rad50, stronger effect = lower value 1.02 | S. cerevisiae deletion strains, locus YNL271C, strain bni1, stronger effect = lower value 1 | S. cerevisiae deletion strains, locus YNL298W, strain CLA4, stronger effect = lower value 1 | S. cerevisiae deletion strains, locus YNL307C, strain MCK1, stronger effect = lower value 0.99 | S. cerevisiae deletion strains, locus YNL322C, strain KRE1 (second series), stronger effect = lower value 1.02 | S. cerevisiae deletion strains, locus YNL322C, strain KRE1, stronger effect = lower value 1.01 | S. cerevisiae deletion strains, locus YNR049C, strain mso1, stronger effect = lower value 1.01 | S. cerevisiae deletion strains, locus YNR052C, strain pop2, stronger effect = lower value 1.01 | S. cerevisiae deletion strains, locus YOL006C, strain TOP1, stronger effect = lower value 1.08 | S. cerevisiae deletion strains, locus YOL012C, strain htz1 1.51 | S. cerevisiae deletion strains, locus YOL147C, strain pex11, stronger effect = lower value 1 | S. cerevisiae deletion strains, locus YOR001W, strain rrp6, stronger effect = lower value 1.04 | S. cerevisiae deletion strains, locus YOR061W, strain CKA2, stronger effect = lower value 1.02 | S. cerevisiae deletion strains, locus YOR069W, strain VPS5, stronger effect = lower value 1.01 | S. cerevisiae deletion strains, locus YOR070C, strain gyp1, stronger effect = lower value 1.01 | S. cerevisiae deletion strains, locus YOR080W, strain dia2, stronger effect = lower value 1.02 | S. cerevisiae deletion strains, locus YOR083W, strain WHI5 (second series), stronger effect = lower value 1.05 | S. cerevisiae deletion strains, locus YOR083W, strain WHI5, stronger effect = lower value 1 | S. cerevisiae deletion strains, locus YOR106W, strain vam3, stronger effect = lower value 1.02 | S. cerevisiae deletion strains, locus YOR136W, strain idh2, stronger effect = lower value 0.996 | S. cerevisiae deletion strains, locus YOR144C, strain elg1, stronger effect = lower value 0.99 | S. cerevisiae deletion strains, locus YOR184W, strain ser1, stronger effect = lower value 0.999 | S. cerevisiae deletion strains, locus YOR231W, strain MKK1, stronger effect = lower value 0.977 | S. cerevisiae deletion strains, locus YOR265W, strain rbl2, stronger effect = lower value 1.01 | S. cerevisiae deletion strains, locus YOR270C, strain vph1, stronger effect = lower value 1.04 | S. cerevisiae deletion strains, locus YOR290C, strain snf2, stronger effect = lower value 1 | S. cerevisiae deletion strains, locus YOR316C, strain cot1, stronger effect = lower value 0.999 | S. cerevisiae deletion strains, locus YPL051W, strain arl3, stronger effect = lower value 1.01 | S. cerevisiae deletion strains, locus YPL055C, strain LGE1, stronger effect = lower value 1.04 | S. cerevisiae deletion strains, locus YPL078C, strain atp4, stronger effect = lower value 1.01 | S. cerevisiae deletion strains, locus YPL106C, strain sse1, stronger effect = lower value 1.03 | S. cerevisiae deletion strains, locus YPL240C, strain hsp82, stronger effect = lower value 1.01 | S. cerevisiae deletion strains, locus YPL241C, strain CIN2, stronger effect = lower value 1.01 | S. cerevisiae deletion strains, locus YPL256C, strain CLN2, stronger effect = lower value 0.958 | S. cerevisiae deletion strains, locus YPR119W, strain clb2, stronger effect = lower value 0.993 | S. cerevisiae deletion strains, locus YPR141C, strain kar3, stronger effect = lower value 0.991 | S. cerevisiae deletion strains, locus YPR163C, strain tif3, stronger effect = lower value 1 | S. cerevisiae deletion strains, locus YPR167C, strain met16, stronger effect = lower value 0.997 | S. cerevisiae deletion strains, strain wtn01, stronger effect = lower value 1 | S. cerevisiae strains, strain wild type, stronger effect = lower value 1.02
